Laboratory results taken from PubChem BioAssay AID493073 (Broad Institute, 2011).
Among all 1,200 compounds or so, about 810 (68%) were called active. How the calls were made is not given here. The set was probably picked from earlier hits. The list is a sample of the results. Results with a measured potency or affinity are listed apart.

Test: reducers of TRPM1 reporter luminescence, concentration series – cell-based, SK-MEL-5, cherry-picked, set 3, MITF inhibitor project, dose response (AID 493073)
Conditions: SK-MEL-5 TRPM1 promoter luciferase, 24 h; series mostly up to 35 µM; activity change, negative = inhibition: at the top concentration

Activity change, negative = inhibition, inactive:
CCC(=O)Nc1cc(C(=O)OCC(=O)c2ccccc2Cl)ccc1C 76.3%
N#Cc1cnn2cc(CCN3CCOCC3)c(-c3ccc(F)cc3)nc12 10.1%
CC(C)N1C(=O)S/C(=C\c2ccc(-c3ccc(Cl)c(C(=O)O)c3)o2)C1=O 7.32%
OCC1CCCC(n2cnc3c(=S)nc[nH]c32)O1 (configuration not stated) 13.4%
O=C(Nc1ccccc1Cl)Nc1cccc2cccnc12 68%
CCOc1ccc(C(=O)N2CCc3ccccc32)cc1 38.1%
O=C(c1cc2ccccc2oc1=O)N1CCN(c2ncccn2)CC1 67.3%
O=C(NCCNc1ccccc1[N+](=O)[O-])c1cc(F)c(F)cc1Cl -57.4%
Cc1cc2oc3ccc(NCCC4CCCN4C)cc3c(=O)c2cc1C (configuration not stated) -104%
CS(=O)(=O)c1ccc2nc(NC(=O)c3ccccc3)sc2c1 12.7%
CC1Cc2ccccc2N1C(=O)c1ccc(Br)o1 (configuration not stated) 81.6%
CCNC(=O)CC1C(=O)N(c2ccc(F)cc2)C(=O)N1CCc1ccc(OC)cc1 (configuration not stated) 15.2%
COc1ccc(C(=O)CCNc2ccc(F)cc2)cc1 85.6%
CCN1CCN(c2ccc(S(=O)(=O)N3CCCCC3)cc2NC(=O)/C=C/c2cccc(OC)c2OC)CC1 -98%
Cc1ccc(NC(=O)c2ccccc2)cc1 80.8%
Cc1ccccc1C(=O)O/N=C(\N)c1ccc([N+](=O)[O-])cc1 13%
N/C(=N\OC(=O)c1ccc([N+](=O)[O-])cc1)c1ccc(Br)cc1 95.2%
COc1ccccc1N1CCN(/N=C/c2ccc([N+](=O)[O-])cc2)CC1 -13.3%
O=C(Nc1ccc(-c2cn3c(n2)SCC3)cc1)c1ccco1 56%
Cc1ccc(CC(=O)Nc2ccc(Cl)cn2)cc1 56.5%
O=C(N/N=C/C=C/c1ccccc1)c1ccccn1 94.3%
CC(=O)COc1ccc2cc(-c3ccccc3)c(=O)oc2c1 59.7%
O=C(NC1=NCCS1)c1ccc(Cl)c(Cl)c1 44.6%
COc1ccc(NC(=O)C2COc3ccccc3O2)cc1 (configuration not stated) -82.9%
Cc1ccc(Nc2nnc(-c3ccccc3N)o2)cc1C 94.4%
COCc1cc(C)nc2sc(C(=O)Nc3cccc(OC)c3)c(N)c12 -17%
COc1ccc(/C=C/C(=O)NC(=S)N2CCN(c3ccccc3OC)CC2)cc1 69.5%
c1cnc(SCCOc2ccc3c(c2)CCC3)nc1 24.9%
O=C(Nc1ccccn1)c1ccc(Br)s1 56.3%
Cc1cc(N2CCOCC2)n2ncc(-c3ccccc3Cl)c2n1 102%
CC(=C/c1ccco1)/C=N/N1CCN(c2ccccc2)CC1 -79.5%
CCN(CC(=O)Nc1ccc2c(c1)OCCO2)C(=O)c1ccc([N+](=O)[O-])s1 -34.7%
Cc1ccc(NC(=O)c2cc(N3C(=O)C=CC3=O)ccc2N2CCOCC2)cc1Cl -88.5%
CS(=O)(=O)N1CCN(c2nc3ccc(Cl)cc3s2)CC1 78.7%
CCN(CC)C(=O)CCCOc1ccc(Cl)cc1Cl 20.3%
O=C(Nc1ccccc1F)C(=O)Nc1cccc2ccccc12 19.6%
COc1cc2ccccc2cc1C(=O)Nc1ccc(N2CCN(C)CC2)cc1 138%
CCOc1cccc(C(=O)NC2=NCCS2)c1 28%
CCCOC(=O)c1ccc(NC(=O)C2CCCO2)cc1 (configuration not stated) 109%
CCOc1ccc(N/C=C/C(=O)c2ccc(OC)c(OC)c2)cc1 105%
O=[N+]([O-])c1cc(C(F)(F)F)ccc1NCCc1ccccn1 80.2%
Cc1cccc(OCC(=O)Nc2cccc(O)c2)c1 60.4%
COc1cccc(NC(=O)c2cc3ccccc3cc2OC)c1 51.2%
Cc1ccc(OCC(=O)Nc2cccc(C)n2)c(C)c1 69.9%
COc1cccc(NC(=O)c2cnn(-c3ccccc3)c2C)c1 -9.88%
O=C(/C=C/c1ccc2c(c1)OCCO2)c1ccccc1 -51.6%
O=C(Nc1ccccc1F)c1ccc2c(c1)OCO2 -47.3%
CC(=O)N(c1nnc(-c2cccc(C)c2)s1)C1CCCC1 101%
C/C(=N\Nc1nccnc1Cl)c1ccc(O)c(C)c1 91.9%
CN1CCN(CCCOc2ccc(-c3ccccc3)cc2)CC1 13.4%
COc1ccc(C(=O)CN2Cc3ccccc3C2=N)cc1 76.8%
CCCOc1ccc(-c2c(=O)n(O)c3ccccc3[n+]2[O-])cc1 37.1%
O=C(c1ccc(F)cc1)N1CCC(c2ccccc2)C1 (configuration not stated) 104%
COc1ccc(NC(=O)c2cc3ccccc3oc2=O)c(OC)c1 52.2%
COc1ccc2oc(=O)c(C(=O)Nc3ccccc3C)cc2c1 -2.57%
COc1ccc(N/C=C\C(=O)c2ccc3ccccc3c2)cc1 88.6%
COc1ccc(COC(=O)c2n[nH]c3ccccc23)cc1F 47.7%
Cc1ccc(C(CNS(=O)(=O)c2ccc(Br)cc2)N2CCN(C)CC2)cc1 (configuration not stated) -81.2%
COc1ccc(/C=C/c2cc(C(F)(F)F)on2)cc1 107%
Cc1cccc(OCc2nc3ccccc3n2C)c1 -19.5%
O=C(/C=C/c1ccc2c(c1)OCO2)N1CCCCC1 62.1%
O=C(Nc1ccccc1)C1Cc2ccccc2CN1C(=O)c1ccco1 (configuration not stated) 73.5%
CC(C)C(=O)Nc1ccc2nn(-c3ccc(F)cc3)nc2c1 7.63%
CC(=O)Oc1ccc(C)cc1-n1nc2ccccc2n1 65.9%
CCOCCCNC(=O)/C(C#N)=C/c1ccc([N+](=O)[O-])o1 -96.3%
CCOC(=O)c1ccc2nc(C)c(CCC(C)=O)c(Cl)c2c1 105%
O=C(Cc1ccccc1)Nc1ccc(NC(=O)c2ccco2)nc1 -37.9%
COc1ccc2oc(=N)c(C(=O)Nc3ccccc3Cl)cc2c1 21.5%
CCOC(=O)c1sc(NC(=O)Nc2ccc(Cl)cc2)nc1C 96.9%
Cc1nc(NCCOc2ccccc2)sc1C(=O)Nc1ccccc1 46.1%
Cn1c(/C(C#N)=C/c2ccc(-c3ccc(S(N)(=O)=O)cc3)o2)nc2ccccc21 -79.9%
COc1ccc(/C=N/Nc2ccccn2)cc1OC 97.2%
S=c1[nH]nc(-c2ccco2)n1/N=C/C(Cl)=C/c1ccccc1 77.9%
Nc1ccccc1SC1CC(=O)N(c2ccc3c(c2)OCCO3)C1=O (configuration not stated) 82.2%
COc1ccccc1N1CCN(/N=C/c2cccc(Cl)c2)CC1 132%
Cc1csc(NC(=O)Cc2c(F)cccc2Cl)n1 78.6%
Clc1ccc(-c2noc(CN3CCOCC3)n2)cc1 81.6%
Cc1ccc(NC(=O)c2cnc3ccccc3n2)cc1C 44.3%
O=C(CC(=O)c1ccccc1)Nc1ccccc1 12.2%
COc1ccc(-c2noc(-c3cccs3)n2)cc1OC 95.4%
CCOc1ccc2nc(NC(=O)Cc3cccs3)sc2c1 92.9%
CCc1nc2oc3ccc(C)cc3c(=O)c2cc1C(=O)OC 89.6%
Cc1[nH]nc(Nc2ccc(Br)cc2)c1[N+](=O)[O-] 91.7%
CS/C(N)=N/N=C/c1ccc2c(c1)OCO2 103%
COc1cccc(/C=N/Nc2nc3ccccc3[nH]2)c1OC 125%
COc1ccccc1N1CCN(/N=C\c2ccccc2)CC1 104%
CC(C)c1ccc(C(=O)Nc2cccnc2)cc1 12.8%
COC(=O)c1ccc(/C=N/Nc2nc(C)c(C)s2)cc1 36%
O=C(CSc1nc2ccccc2[nH]1)c1ccc2c(c1)OCO2 102%
O=C(Nc1ccc(Br)cc1)c1ccc2c(c1)OCO2 39.3%
CCOc1ccc2cc(C#N)c(SCC(=O)OC)nc2c1 112%
CC(=O)Nc1ccc(-c2nc3ccccc3o2)cc1 57.7%
Cc1occc1C(=O)N/N=C/c1ccc(OCc2ccccc2)cc1 87.6%
CCc1nc2oc3ccccc3c(=O)c2cc1C(=O)OC 12.5%
Cc1nc(-c2ccccn2)sc1C(=O)Nc1ccc(F)cc1F 45.1%
COc1ccc(-c2csc(Nc3ccccn3)n2)cc1OC -24.3%
COCn1c(COc2ccccc2)nc2ccccc21 71.5%
Cc1ccc(-n2cc(CNCCCn3cccn3)c(-c3cccc(C)c3)n2)cc1 -100%
Cc1oc(=O)c(NC(=O)c2ccccc2)cc1C(=O)c1ccccc1 90.5%
CN(C)c1ccc(/C=N/N2CCN(c3ccccn3)CC2)cc1 80.7%
CN(C)c1ccc(NC(=O)Nc2ccc3c(c2)nnn3C)cc1 90.3%
CN(C)c1ccc(CNc2ccccn2)cc1 108%
CC(C)OC(=O)CSc1nc2cc3c(cc2cc1C#N)OCO3 69%
O=C(Nc1ccc(N2CCOCC2)c(Cl)c1)c1cccc(F)c1 102%
Cc1ccc(N2C(=O)c3ccc(N)cc3C2=O)cc1C 101%
Oc1ccc(-c2nnc(SCC3CCCCC3)o2)cc1 108%
COc1ccc(C[C@H]2CN3C(=NC[C@@H]3C(C)C)N2CCNC(=O)c2ccc(C)c(Br)c2)cc1 -111%
CCN1CCN(CCCNC(=O)c2ccc3c(Cl)c4c(nc3c2)CCCC4)CC1 -101%
CCCC1=Nc2cc(C(=O)NCCN3CCCC3)ccc2Sc2ccccc21 -84%
COc1ccc(/C=C2\Sc3ccc(C(=O)NCCN4CCCCCC4)cc3N(C)C2=O)cc1 -76.3%
Cc1ccc(-c2noc(-c3ccno3)n2)cc1 83.1%
Cc1ccc2[nH]c(=O)c(CN(CCCN(C)C)C(=O)Nc3cccc(Cl)c3)cc2c1 -105%
O=C(NCc1ccc2c(c1)OCO2)c1cc(=O)[nH]c2ccccc12 0.381%
Nc1c(N(CCC2=CCCCC2)C(=O)COc2ccc(F)cc2)c(=O)[nH]c(=O)n1Cc1ccccc1 -94.3%
O=C(NCc1csc(-c2cccs2)n1)C1CCC1 76.4%
O=C(Nc1ccc(Cl)cc1)OCc1ccccn1 105%
CCOc1ccc(NC(=O)c2ccc3snnc3c2)cc1 -60.8%
O=C(Nc1ccc2c(c1)OCCO2)c1cccc(Cl)c1Cl 22.9%
O=C(Nc1ccc2c(c1)OCCO2)c1ccoc1 39.9%
O=C1CN(c2ccccc2)C(=S)N1C(=O)c1ccccc1 75%
COc1ccc(NC(=O)c2cc(F)cc(F)c2)cc1Cl -77.3%
O=[N+]([O-])c1ccc(N/N=C/C=C/c2ccco2)cc1 51%
